# From the supplement of paper PMC8728848
# This is one part of a sample in which the strongest signals are shown more often than they occur.
# How the values were obtained:
# Experiment in all cases: glycan array binding signal (z-score within array); higher = stronger binding
# Conditions in all cases: glycan notation: IUPAC condensed, linker removed
# [1] = tested on: Gal(b1-3)Gal(b1-4)GlcNAc
# Outline: (§1)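 Glycan array data were curated from 3228 arrays in the Consortium for Functional Glycomics database and kept only where the protein sequence was available. Glycan names were converted to IUPAC-condensed notation, and columns mapping to the same glycan were averaged. The binding signal is a within-array Z-score, averaged across arrays of the same protein sequence at different concentrations or buffers and across linkers. Negative Z-scores can be read as non-binding.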
# [2] = tested on: Gal(b1-3)GalNAc(b1-3)Gal
# Outline: as §1
# [3] = tested on: Gal(b1-3)GalNAc(b1-4)Gal(b1-4)Glc
# Outline: as §1
# [4] = tested on: Gal(b1-3)GalNAc
# Outline: as §1
# [5] = tested on: Gal(b1-3)GalNAc(a1-3)[Fuc(a1-2)]Gal(b1-4)GlcNAc
# Outline: as §1
# [6] = tested on: Gal(b1-3)GalNAc(a1-3)[Fuc(a1-2)]Gal(b1-4)Glc
# Outline: as §1
# [7] = tested on: Gal(b1-2)Gal
# Outline: as §1
# [8] = tested on: Gal(a1-6)Glc
# Outline: as §1
# [9] = tested on: Gal(b1-3)GalNAc(b1-3)Gal(a1-4)Gal(b1-4)Glc
# Outline: as §1
# [10] = tested on: Gal(b1-3)GalNAc(b1-4)[Neu5Gc(a2-3)]Gal(b1-4)Glc
# Outline: as §1
substance,measurement,setting,value
"SiiE (Salmonella typhimurium), A0A0H3NVH0",glycan array binding signal (z-score),[1],-1.51
Epa22,glycan array binding signal (z-score),[2],2.8
same,glycan array binding signal (z-score),[3],2.6
same,glycan array binding signal (z-score),[4],1.46
Actinohivin (Actinomycete K97),glycan array binding signal (z-score),[1],-0.14
same,glycan array binding signal (z-score),[5],-0.176
"SpGH101 (Streptococcus pneumoniae), Q8DR60",glycan array binding signal (z-score),[1],-0.193
same,glycan array binding signal (z-score),[5],1.71
same,glycan array binding signal (z-score),[6],2.88
same,glycan array binding signal (z-score),[4],8.17
LcI (Legionella pneumophila),glycan array binding signal (z-score),[7],4.02
"BambL (Burhholderia ambifaria), Q0B4G1",glycan array binding signal (z-score),[7],-0.304
same,glycan array binding signal (z-score),[6],-0.278
AgI/II Vhelical-GFP (Streptococcus mutans),glycan array binding signal (z-score),[8],-0.194
same,glycan array binding signal (z-score),[3],-0.139
"GspB (Streptococcus gordonii), Q939N5",glycan array binding signal (z-score),[9],3.02
"MIC3-MAR1b (Eimeria tenella), B6VCV4",glycan array binding signal (z-score),[10],-0.47
"Wza (Escherichia coli), P0A930",glycan array binding signal (z-score),[8],3.12
same,glycan array binding signal (z-score),[1],3.02
